Most compounds without a hit are left out; they make up all but 4% or so of the library.
Mtb betalactam – beta-lactam sensitization of Mtb H37Rv; M. tuberculosis H37Rv growth with meropenem, percent inhibition; inhibition, % at 25 µM; actives 0.27% (n = 330,000); AID 434955; call rule not given here;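 further: growth measured after seven days incubation then overnight dye step; 0% = bacteria only wells and 100% = bacteria with antibiotic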
Rv3671c protease – inhibitors of M. tuberculosis serine protease Rv3671c; AID 2606; P9WHR9; actives 0.048% (n = 320,000); inhibition, % at 5.96 µM;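 further: extracellular domain of Rv3671c used as enzyme; 0% = enzyme with DMSO and 100% = no enzyme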
Target sequence (P9WHR9 whole entry, looked up, the tested form may be a part): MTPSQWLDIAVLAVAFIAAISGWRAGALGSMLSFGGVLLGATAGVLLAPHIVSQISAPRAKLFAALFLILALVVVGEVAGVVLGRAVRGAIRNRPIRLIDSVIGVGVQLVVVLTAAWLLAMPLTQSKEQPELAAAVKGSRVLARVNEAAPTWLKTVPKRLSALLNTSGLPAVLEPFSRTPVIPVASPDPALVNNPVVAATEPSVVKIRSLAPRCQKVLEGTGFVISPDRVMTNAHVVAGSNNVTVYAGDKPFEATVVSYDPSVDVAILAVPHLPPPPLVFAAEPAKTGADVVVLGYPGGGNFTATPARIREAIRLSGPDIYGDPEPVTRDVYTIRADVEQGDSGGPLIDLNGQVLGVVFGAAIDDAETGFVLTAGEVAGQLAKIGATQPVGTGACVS
UGM FP inh – blocks M. tuberculosis UGM enzyme; inhibition, % at 10 µM; purified UGM, fluorescence polarization probe displacement; actives 0.06% (n = 320,000); P9WIQ1; in the data active means inhibition above about 10%, passing the limit was not always enough
GDH-TPI counter-1 – GDH-TPI coupled enzyme inhibition counter-screen. AID 588335. GDH-TPI coupled enzyme counterscreen, NADH absorbance. actives 1.2% (n = 360,000). inhibition, % at 4.8 µM; in the data active means inhibition above about 30%;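 further: 0% = DMSO wells and 100% = wells lacking the enzyme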
RecA intein inh – blocks M. tuberculosis RecA intein splicing. P9WHJ3. cell-free RecA intein splicing, fluorescence. inhibition, % (no concentration beside the values). actives 0.75% (n = 290,000). AID 2221; in the data active means inhibition above about 30%;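 further: 0% = vehicle wells and 100% = reference inhibitor control wells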
Mtb FBA inh – inhibits M. tuberculosis FBA enzyme | P9WQA3 | purified M. tuberculosis FBA, fluorescence read-out | inhibition, % at 1 µM | actives 2.3% (n = 360,000); in the data active means inhibition above about 27%;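 further: 0% = vehicle and 100% = reference inhibitor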
GFP chromophore – counter-screen GFP chromophore formation inhibition; shares compounds with RecA intein inh; cell-free GFP chromophore formation, fluorescence; EC50, µM; actives 83% (n = 2,100); AID 434968; call rule not given here
Rv3671c confirm – confirmation of M. tuberculosis Rv3671c protease inhibitors. shares compounds with Rv3671c protease. inhibition, % at 5.96 µM. AID 2761. actives 40% (n = 140)
Mtb FBA inh conf – confirmation of M. tuberculosis fructose-bisphosphate aldolase inhibitors; inhibition, % at 1 µM; actives 78% (n = 5,600); shares compounds with Mtb FBA inh; purified M. tuberculosis FBA, fluorescence read-out; in the data active means inhibition above about 27%;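 further: 0% = vehicle wells and 100% = reference inhibitor wells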
GDH-TPI counter-2 – GDH-TPI inhibition counter-screen for FBA inhibitors. shares compounds with Mtb FBA inh. GDH-TPI coupled enzyme counterscreen, fluorescence. inhibition, % at 1 µM. actives 81% (n = 5,600); in the data active means inhibition above about 10%
* marks the source's active call; other numbers are inactive results. Unless noted, no stated cut-off is given here; in the data, active means inhibition above about 38%; inactive means the rest.

How did C=CCn1c(NC(=O)c2ccc(Br)o2)c(S(=O)(=O)c2ccccc2)c2nc3ccccc3nc21 do in these assays?
Mtb betalactam: -3; Rv3671c protease: -102; UGM FP inh: 2; GDH-TPI counter-1: 1; RecA intein inh: 46*; Mtb FBA inh: 50*; GFP chromophore: 31*; Mtb FBA inh conf: 52*; GDH-TPI counter-2: 47*

What do the screens show for `Cc1ccc(CN2CCSc3ccc(C(=O)NC4CCN(Cc5ccccc5)CC4)cc32)cc1`?
Mtb betalactam: 90; Rv3671c protease: -10; UGM FP inh: -1; GDH-TPI counter-1: 9; RecA intein inh: -2; Mtb FBA inh: 10

How did O=C(Nc1cccc2ccccc12)c1cccc(F)c1 do in these assays?
Mtb betalactam: 20; UGM FP inh: -1; GDH-TPI counter-1: -7; RecA intein inh: 2; Mtb FBA inh: 1

Results for CC(=O)c1sc2ccccc2c1OC(=O)c1ccco1 ?
Mtb betalactam: 99; Rv3671c protease: 61*; UGM FP inh: 0; GDH-TPI counter-1: 1; RecA intein inh: 12; Mtb FBA inh: 1; Rv3671c confirm: 56*

Results for Cc1ccc(-n2ncc3c(=O)n(CC(N)=O)cnc32)cc1C ?
Mtb betalactam: 8; Rv3671c protease: -2; UGM FP inh: 1; GDH-TPI counter-1: -4; RecA intein inh: 2; Mtb FBA inh: 2

How did COc1ccc(NC(=O)c2sc3nc(C)nc(N4CCOCC4)c3c2C)c(OC)c1 do in these assays?
Mtb betalactam: 16; Rv3671c protease: -5; UGM FP inh: 3; GDH-TPI counter-1: 15; RecA intein inh: -5; Mtb FBA inh: 2

What do the screens show for `c1ccc(-c2nc3cc4ccccc4cc3[nH]2)nc1`?
Mtb betalactam: 89; Rv3671c protease: 39*; UGM FP inh: 0; GDH-TPI counter-1: 16; RecA intein inh: 4; Mtb FBA inh: 6; Rv3671c confirm: 44*

What do the screens show for `O=C1c2c(O)cccc2Cc2cccc(O)c21`?
Mtb betalactam: -1; Rv3671c protease: 58*; UGM FP inh: -2; GDH-TPI counter-1: 1; Mtb FBA inh: 0; Rv3671c confirm: 27

Results for Nc1ccc2nc(-c3ccc(-c4nc5ccc(N)cc5[nH]4)cc3)[nH]c2c1 ?
Mtb betalactam: -2; Rv3671c protease: 39*; UGM FP inh: 4; RecA intein inh: -18; Rv3671c confirm: 50*

What do the screens show for `O=C(CSc1ccc2nnc(-c3ccccn3)n2n1)Nc1ccccc1F`?
Mtb betalactam: inconclusive; Rv3671c protease: 5; UGM FP inh: 1; GDH-TPI counter-1: 3; RecA intein inh: 7; Mtb FBA inh: 2

Results for N#CCCN(CCC#N)C(=O)C1c2ccccc2Oc2ccccc21 ?
Mtb betalactam: 4; Rv3671c protease: 84*; UGM FP inh: 73*; GDH-TPI counter-1: 10; Mtb FBA inh: 4; Rv3671c confirm: -2

How did COc1cc2nc(Nc3ccc(C)c(Cl)c3)nc(N)c2cc1OC do in these assays?
Mtb betalactam: 100; Rv3671c protease: 74*; UGM FP inh: 4; GDH-TPI counter-1: 0; RecA intein inh: 24; Mtb FBA inh: 4; Rv3671c confirm: 74*

How did COc1ccc(OC)c(/C=C/C(=O)OCC(=O)N2C(C)CCCC2C)c1 (stereo not drawn) do in these assays?
Mtb betalactam: -3; Rv3671c protease: 4; UGM FP inh: 1; GDH-TPI counter-1: 13; Mtb FBA inh: 10

What do the screens show for `COc1ccc(CCNS(=O)(=O)c2cccc(C(=O)O)c2)cc1OC`?
Mtb betalactam: -1; Rv3671c protease: -4; UGM FP inh: 2; GDH-TPI counter-1: -5; Mtb FBA inh: 4

Results for O=c1[nH]nc(CNc2ccc(O)cc2)c2ccccc12 ?
Mtb betalactam: -3; Rv3671c protease: 40*; UGM FP inh: 0; GDH-TPI counter-1: 4; RecA intein inh: 20; Mtb FBA inh: -1; Rv3671c confirm: -7

High-throughput results as filed in PubChem BioAssay.
